Laboratory results reported in the supplement of paper PMC10849652.
Targets with a hit are over-represented here; the source holds about 7,900 in all. About 0.6% of all pairs of compound and target were hits. Values without a mark were called inactive.

compound: Cc1ccc(-n2nc(C(C)(C)C)cc2NC(=O)Nc2ccc(OCCN3CCOCC3)c3ccccc23)cc1 [doramapimod]; experiment: log2 fold change, soluble protein after heating vs DMSO (PISA); higher = thermal stabilisation; K562 cells, 10 uM, 30 min; active = over 0.2 and 3.5 SD of the protein, either way, in both replicates (recomputed)
Summary of the method: (§1)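 Values are thermal stability changes relative to control samples and are taken from duplicates. They are stated as log2 fold changes. Before quantification by TMTpro 16plex LC-MS/MS with equalised channel sums, K562 cells at 2×10^6 cells/mL were treated with 10 μM compound for 30 min, heated in aliquots for 3 min across 48°C-58°C, pooled, extracted in PBS with 0.5% NP-40 at 4°C, and centrifuged at 21,000xg for 90 min to give the soluble supernatant.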

UniProt O94913, sequence (O94913 whole entry, looked up): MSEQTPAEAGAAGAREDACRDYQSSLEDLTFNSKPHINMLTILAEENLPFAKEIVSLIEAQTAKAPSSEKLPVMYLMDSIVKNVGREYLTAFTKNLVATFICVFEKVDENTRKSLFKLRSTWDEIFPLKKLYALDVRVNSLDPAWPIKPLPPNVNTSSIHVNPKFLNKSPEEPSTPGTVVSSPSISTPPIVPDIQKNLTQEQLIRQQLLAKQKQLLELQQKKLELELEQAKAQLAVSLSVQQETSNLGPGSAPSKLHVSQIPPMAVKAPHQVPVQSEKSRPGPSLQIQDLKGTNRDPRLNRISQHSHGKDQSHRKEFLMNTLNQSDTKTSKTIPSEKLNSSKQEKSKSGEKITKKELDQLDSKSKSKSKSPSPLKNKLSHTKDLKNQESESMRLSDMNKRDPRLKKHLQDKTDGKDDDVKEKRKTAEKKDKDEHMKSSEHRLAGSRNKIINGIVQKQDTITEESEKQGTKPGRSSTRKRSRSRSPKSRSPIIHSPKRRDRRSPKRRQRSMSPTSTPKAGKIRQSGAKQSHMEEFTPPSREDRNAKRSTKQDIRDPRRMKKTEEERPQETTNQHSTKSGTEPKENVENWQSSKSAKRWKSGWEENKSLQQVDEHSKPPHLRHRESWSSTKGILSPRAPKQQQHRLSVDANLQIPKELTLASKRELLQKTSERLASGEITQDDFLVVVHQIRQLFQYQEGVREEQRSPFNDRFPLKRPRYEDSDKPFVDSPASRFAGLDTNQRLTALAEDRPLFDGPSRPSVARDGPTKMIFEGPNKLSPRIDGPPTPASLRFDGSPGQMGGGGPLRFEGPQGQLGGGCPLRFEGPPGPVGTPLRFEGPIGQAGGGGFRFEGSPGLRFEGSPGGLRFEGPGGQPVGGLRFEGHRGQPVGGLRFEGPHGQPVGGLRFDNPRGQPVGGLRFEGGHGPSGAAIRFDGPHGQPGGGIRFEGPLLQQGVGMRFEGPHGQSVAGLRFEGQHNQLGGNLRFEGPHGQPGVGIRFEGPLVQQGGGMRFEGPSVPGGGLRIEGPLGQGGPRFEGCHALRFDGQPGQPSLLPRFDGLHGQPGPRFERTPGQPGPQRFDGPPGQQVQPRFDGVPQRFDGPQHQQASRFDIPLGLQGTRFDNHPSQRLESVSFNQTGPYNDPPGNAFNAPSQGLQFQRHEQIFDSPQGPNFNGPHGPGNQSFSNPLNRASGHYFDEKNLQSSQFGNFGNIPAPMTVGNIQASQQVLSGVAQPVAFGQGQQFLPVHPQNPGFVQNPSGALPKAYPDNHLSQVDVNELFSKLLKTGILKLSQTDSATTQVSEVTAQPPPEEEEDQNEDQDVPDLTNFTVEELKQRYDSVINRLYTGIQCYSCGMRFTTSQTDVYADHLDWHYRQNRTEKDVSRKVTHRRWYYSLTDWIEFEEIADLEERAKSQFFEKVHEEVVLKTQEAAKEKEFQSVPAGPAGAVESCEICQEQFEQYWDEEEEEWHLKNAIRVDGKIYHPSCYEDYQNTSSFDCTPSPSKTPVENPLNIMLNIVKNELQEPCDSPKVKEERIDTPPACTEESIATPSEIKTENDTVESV
UniProt Q9NYI0, sequence (Q9NYI0 whole entry, looked up): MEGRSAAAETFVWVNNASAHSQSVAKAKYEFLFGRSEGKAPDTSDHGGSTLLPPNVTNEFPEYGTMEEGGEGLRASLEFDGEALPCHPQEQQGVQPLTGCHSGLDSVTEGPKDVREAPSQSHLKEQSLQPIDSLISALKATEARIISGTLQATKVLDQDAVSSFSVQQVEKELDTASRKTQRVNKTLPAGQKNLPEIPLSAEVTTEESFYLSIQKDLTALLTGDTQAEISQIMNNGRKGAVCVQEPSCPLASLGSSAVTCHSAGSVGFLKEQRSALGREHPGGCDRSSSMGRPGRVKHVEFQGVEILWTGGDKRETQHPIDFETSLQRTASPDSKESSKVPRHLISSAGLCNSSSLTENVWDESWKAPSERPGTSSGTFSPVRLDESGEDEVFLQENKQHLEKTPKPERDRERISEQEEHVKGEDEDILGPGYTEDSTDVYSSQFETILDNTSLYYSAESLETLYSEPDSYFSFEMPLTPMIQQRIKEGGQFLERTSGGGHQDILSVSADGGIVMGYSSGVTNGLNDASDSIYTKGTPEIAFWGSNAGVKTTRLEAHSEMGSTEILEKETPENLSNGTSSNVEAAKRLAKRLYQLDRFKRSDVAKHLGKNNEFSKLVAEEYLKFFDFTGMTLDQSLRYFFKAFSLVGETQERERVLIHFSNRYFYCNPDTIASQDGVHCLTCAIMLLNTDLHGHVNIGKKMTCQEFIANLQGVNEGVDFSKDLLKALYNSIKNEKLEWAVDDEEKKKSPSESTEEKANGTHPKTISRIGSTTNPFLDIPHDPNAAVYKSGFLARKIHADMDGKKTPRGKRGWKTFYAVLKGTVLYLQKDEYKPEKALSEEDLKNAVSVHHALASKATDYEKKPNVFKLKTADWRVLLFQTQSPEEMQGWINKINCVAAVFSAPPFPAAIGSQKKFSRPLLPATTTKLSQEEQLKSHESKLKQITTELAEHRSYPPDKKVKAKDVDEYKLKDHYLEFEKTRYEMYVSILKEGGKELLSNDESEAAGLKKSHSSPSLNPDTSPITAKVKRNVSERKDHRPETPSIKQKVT
UniProt Q8N2W9, sequence (Q8N2W9 whole entry, looked up): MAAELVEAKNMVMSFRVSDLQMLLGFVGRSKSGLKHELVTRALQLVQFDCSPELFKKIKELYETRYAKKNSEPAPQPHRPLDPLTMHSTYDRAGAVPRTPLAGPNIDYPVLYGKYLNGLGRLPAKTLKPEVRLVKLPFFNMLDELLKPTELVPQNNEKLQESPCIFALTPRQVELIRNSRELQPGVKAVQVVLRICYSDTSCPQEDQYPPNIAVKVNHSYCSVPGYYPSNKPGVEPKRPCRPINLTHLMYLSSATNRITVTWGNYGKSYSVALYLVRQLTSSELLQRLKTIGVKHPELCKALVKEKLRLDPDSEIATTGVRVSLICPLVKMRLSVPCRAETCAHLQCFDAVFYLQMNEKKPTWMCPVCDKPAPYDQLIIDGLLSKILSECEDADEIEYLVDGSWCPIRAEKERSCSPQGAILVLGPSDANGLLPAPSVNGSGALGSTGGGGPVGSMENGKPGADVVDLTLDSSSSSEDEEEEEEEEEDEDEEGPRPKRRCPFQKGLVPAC
UniProt Q13362, sequence (Q13362 whole entry, looked up): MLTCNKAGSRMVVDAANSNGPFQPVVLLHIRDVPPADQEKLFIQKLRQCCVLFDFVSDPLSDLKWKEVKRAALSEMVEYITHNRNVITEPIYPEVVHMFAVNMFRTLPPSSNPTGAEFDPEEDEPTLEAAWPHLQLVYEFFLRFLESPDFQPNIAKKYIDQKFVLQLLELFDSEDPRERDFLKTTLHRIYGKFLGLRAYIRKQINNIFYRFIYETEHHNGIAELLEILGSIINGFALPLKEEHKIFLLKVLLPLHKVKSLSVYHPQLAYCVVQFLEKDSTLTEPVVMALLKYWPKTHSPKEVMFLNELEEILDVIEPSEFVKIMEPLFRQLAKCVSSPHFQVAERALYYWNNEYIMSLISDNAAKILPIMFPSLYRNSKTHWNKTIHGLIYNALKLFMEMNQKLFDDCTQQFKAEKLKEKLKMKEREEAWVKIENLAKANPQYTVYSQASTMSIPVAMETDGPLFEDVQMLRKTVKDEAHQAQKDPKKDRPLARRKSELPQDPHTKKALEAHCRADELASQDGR
UniProt P60484, sequence (P60484 whole entry, looked up): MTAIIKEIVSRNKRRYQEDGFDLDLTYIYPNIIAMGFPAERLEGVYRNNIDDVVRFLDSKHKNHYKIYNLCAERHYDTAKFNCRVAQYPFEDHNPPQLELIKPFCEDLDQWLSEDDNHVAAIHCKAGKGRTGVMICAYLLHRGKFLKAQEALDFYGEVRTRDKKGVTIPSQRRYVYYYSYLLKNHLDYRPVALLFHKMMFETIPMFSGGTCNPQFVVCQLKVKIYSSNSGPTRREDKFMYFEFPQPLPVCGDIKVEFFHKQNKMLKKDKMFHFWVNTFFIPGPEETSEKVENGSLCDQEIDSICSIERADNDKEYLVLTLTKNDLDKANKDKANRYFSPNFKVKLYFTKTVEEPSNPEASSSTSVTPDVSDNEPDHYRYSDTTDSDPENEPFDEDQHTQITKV
UniProt P14618, sequence (P14618 whole entry, looked up): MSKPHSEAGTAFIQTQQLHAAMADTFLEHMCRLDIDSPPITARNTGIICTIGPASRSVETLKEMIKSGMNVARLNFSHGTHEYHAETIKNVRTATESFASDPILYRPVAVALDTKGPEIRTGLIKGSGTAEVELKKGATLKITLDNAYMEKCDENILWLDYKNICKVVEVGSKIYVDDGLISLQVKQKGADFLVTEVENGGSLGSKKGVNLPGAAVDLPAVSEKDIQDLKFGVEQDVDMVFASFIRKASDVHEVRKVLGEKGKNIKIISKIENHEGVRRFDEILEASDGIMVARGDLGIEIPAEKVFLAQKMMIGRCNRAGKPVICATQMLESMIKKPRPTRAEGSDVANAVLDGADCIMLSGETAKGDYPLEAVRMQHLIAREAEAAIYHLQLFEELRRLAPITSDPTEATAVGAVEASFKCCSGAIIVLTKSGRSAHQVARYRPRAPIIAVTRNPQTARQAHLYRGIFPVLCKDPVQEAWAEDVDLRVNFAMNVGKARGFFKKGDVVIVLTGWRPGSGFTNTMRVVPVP
UniProt Q14442, sequence (Q14442 whole entry, looked up): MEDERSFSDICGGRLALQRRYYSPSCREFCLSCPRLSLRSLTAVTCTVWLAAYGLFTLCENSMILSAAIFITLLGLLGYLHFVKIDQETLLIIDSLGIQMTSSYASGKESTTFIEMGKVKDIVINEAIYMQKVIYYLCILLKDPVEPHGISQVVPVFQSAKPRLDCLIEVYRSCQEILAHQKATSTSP
UniProt Q68D20, sequence (Q68D20 whole entry, looked up): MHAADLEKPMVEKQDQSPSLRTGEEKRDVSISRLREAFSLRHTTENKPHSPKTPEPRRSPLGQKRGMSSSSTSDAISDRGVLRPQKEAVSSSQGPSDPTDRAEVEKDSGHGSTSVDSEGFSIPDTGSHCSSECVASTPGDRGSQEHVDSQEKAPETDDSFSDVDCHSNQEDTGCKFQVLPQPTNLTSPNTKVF

Row | Target | log2 fold change
1 | PDE4DIP (UniProt E9PS60) | 0.102
2 | PIAS4 (UniProt Q8N2W9) | 0.061
3 | PKM isoform 2 (UniProt P14618) | 0.029
4 | PTEN isoform 2 (UniProt P60484) | 0.001
5 | PDE4A (UniProt P27815) | 0.065
6 | PSMC3 (UniProt E9PLG2) | -0.058
7 | PPP2R5C isoform 2 (UniProt Q13362) | 0.052
8 | POLR2E (UniProt P19388) | -0.078
9 | PUM1 (UniProt Q14671) | 0.041
10 | PCF11 (UniProt O94913) | 0.051
11 | PHLDB1 isoform 2 (UniProt Q86UU1) | 0.032
12 | PSD3 (UniProt Q9NYI0) | -0.02
13 | PSMD8 (UniProt K7ERW6) | 0.066
14 | PSMA3 (UniProt G3V4X5) | 0.149
15 | PIGH (UniProt Q14442) | -0.062
16 | PCBP2 (UniProt F8VZX2) | -0.107
17 | PSMA3 (UniProt H0YJ03) | 0.072
18 | PHC3 isoform 7 (UniProt Q8NDX5) | 0.131

compound: Cc1ccc(C(=O)N(CCCN)[C@@H](c2nc3cc(Cl)ccc3c(=O)n2Cc2ccccc2)C(C)C)cc1 [ispinesib]; experiment: as above
Summary of the method: as §1

Row | Target | log2 fold change
19 | PIAS4 (UniProt Q8N2W9) | -0.278
20 | PMS2CL (UniProt Q68D20) | 0.105
21 | PKM isoform 2 (UniProt P14618) | 0.016
22 | PTPA (UniProt A6PVN8) | -0.04
23 | PTEN isoform 2 (UniProt P60484) | 0.024
24 | PDE4A (UniProt P27815) | -0.098
25 | PPP2R5C isoform 2 (UniProt Q13362) | 0.023
26 | POLR2E (UniProt P19388) | -0.058
27 | PCF11 (UniProt O94913) | -0.533
28 | PHLDB1 isoform 2 (UniProt Q86UU1) | -0.053
29 | PSD3 (UniProt Q9NYI0) | -0.075
30 | PUF60 isoform 2 (UniProt Q9UHX1) | 0.173
31 | PSMA3 (UniProt G3V4X5) | -0.081
32 | PIGH (UniProt Q14442) | 0.033
33 | PHRF1 (UniProt Q9P1Y6) | -0.296
34 | PEX5 isoform 4 (UniProt P50542) | -0.078
35 | PPP1R12C (UniProt Q9BZL4) | -0.009
36 | PLCXD1 (UniProt Q9NUJ7) | -0.145
37 | PCBP2 (UniProt F8VZX2) | -0.124
38 | PSMA3 (UniProt H0YJ03) | -0.213
39 | POLB (UniProt P06746) | -0.1
